# This is part of a sample that, as a whole, favours compounds with a hit. Of some 83,000 tested, about 20% had one in any assay.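 Cells were grown in 96-well plates and exposed to the test compound at a single concentration for 48 hours; results are reported as percent growth, with values below 10 considered active.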 A number with no mark means an inactive call. Calls of active or inactive are those of the source.
# System: HOP-62 NSCLC
# Assay: NCI-60 one-dose screen, 48 h (100 = growth as untreated, 0 = no growth, -100 = all killed)
# Settings: 10 µM unless noted
# Protocol: Growth inhibition of the HOP-62 human Non-Small Cell Lung tumor cell line is measured as a screen for anti-cancer activity. Cells are grown in 96 well plates and exposed to the test compound for 48 hours. Compounds are tested at a single concentration, which is 10^-5 M for most compounds. The reported endpoint is percent growth (GI% or GIPRCNT), where numbers from 0 - 100% represent growth inhibition, and numbers from -100% - 0 represent cell death. For example, a value of 40 represents 60% growth inhibition. A value of 0 means no net growth occurred over the course of the experiment. A value of -40 indicates 40% of cells at the beginning of the experiment died by the end of the experiment. A value of -100 means all cells are dead at the end of the experiment.
# NCI-60 Human Tumor Cell Lines Screen was performed using the standard one-dose NCI protocol, which is described in more detail at https://dtp.cancer.gov/discovery_development/nci-60/default.htm.
# Compounds with GIPRCNT values below 10 were considered active. Activity score was based on GIPRCNT using the following formula: […]
# Score is 0 for GIPRCNT values of 100 or above, 50 for GIPRCNT values of 0, and 100 for GIPRCNT values of -100.
row,Structure (SMILES),growth
1,O=C(O)c1cn(C2CC2)c2cc(N3CCN(C(=O)N/N=C/c4ccccc4)CC3)c(F)cc2c1=O,107%
2,N#Cc1nc2c(S(=O)(=O)c3ccccc3)c(N)n(Cc3cccnc3)c2nc1C#N,-8.31% (active)
3,COc1ccc(C2C3=C(COC3=O)N(CCO)c3cc4c(cc32)OCCO4)cc1OC (stereo not given),46.3%
4,CS(=O)(=O)Nc1cc(-c2ccc3ncnc(Nc4ccc5c(cnn5Cc5cccnc5)c4)c3c2)cnc1Cl,51.2%
5,CCOC(=O)c1c(-c2ccccc2)n2c(=O)cc(C)c3c(O)c(O)cc1c32,39.4%
6,CCN(CC)CCNC(=O)c1ccc(-c2nc3ccc4[nH]ncc4c3c3c2CCCC3)cc1,57.3%
7,COc1cccc(NC(=O)c2cccc(C3CCc4c(cc(OC)c(OC)c4OC)O3)c2)c1 (stereo not given),85.2%
8,CC[C@@H](c1ccc2cc(OC)ccc2c1)C(C)(C)C(=O)F,90.8%
9,O=C(CCCCCCCCC(=O)N/N=C\c1cc(Cl)ccc1O)N/N=C\c1cc(Cl)ccc1O,30.7%
10,Cc1c2cnccc2c(C)c2c1c1cc(C3OCCCO3)ccc1n2C,-13% (active)
11,CCOC(=O)c1n[nH]n2c1nc(=O)c1cnn(C)c12,103%
12,Cc1cc(C)cc(Nc2ccc([N+](=O)[O-])c(NCCN3CCOCC3)n2)c1,35.3%
13,CC(C)c1ccc(C(=O)Nc2sc3cc(O)ccc3c2C#N)cc1,41.1%
14,C=C1C(=O)O[C@H]2[C@H]1CC/C(Cn1cc(-c3cc(C(F)(F)F)cc(C(F)(F)F)c3)nn1)=C\CC[C@@]1(C)O[C@@H]21,-78.6% (active)
15,COc1ccc2c(O)c(/C=C3\N=Nc4ccccc43)oc2c1C[C@H]1CCNC[C@H]1F,53.6%
16,C/C(C=O)=C\c1ccc2c(c1)OCO2,108%
17,COc1ccc(/C=C/C(=O)c2ccc(Nc3nc(Nc4ccc(F)cc4)nc(Nc4ccc(Cl)cc4)n3)cc2)cc1,112%
18,CCSC1=CC(=O)c2ccccc2C1=O,76.8%
19,O=S(=O)(c1ccccc1)N1CCCN(c2nc(-c3ccccc3)nc3nc(-c4ccccc4)oc23)CC1,104%
20,Cn1cc(-c2nonc2-c2c[nH]c3ccc(F)cc23)c2cc(Br)ccc21,40.5%

row,Structure (SMILES),growth
1,COC(=O)/C=C1/SC(=Nc2cccc(Cl)c2)N(CCc2c[nH]c3ccc(O)cc23)C1=O,15.4%
2,O=C1OCC2=C1C(c1cccc(C(F)(F)F)c1)c1cc3c(cc1N2CCO)OCO3 (stereo not given),33%
3,CCCCCCCC/C=C\CCCCCCCCOc1ccc(CC(=O)NCC[N+](C)(C)C)cc1,24.3%
4,CNC(=O)c1c(NC(=O)c2ccc(C(C)(C)C)cc2)sc2c(CN(C)C)c(O)ccc12,8.39% (active)
5,Oc1c(I)cc(-c2nc3ccccc3s2)cc1CN(Cc1ccccn1)Cc1ccccn1,15.7%
6,Cc1cc2nc(-c3c(-c4ccc(F)cc4)nc4sccn34)[nH]c2cc1C,108%
7,COc1ccc(C2C(C#N)=C(N)Oc3c2sc2c(Br)cccc32)cc1 (stereo not given),23.7%
8,CC(O)c1ncc(/C=C2\SC(=S)N(Cc3ccccc3)C2=O)s1 (stereo not given),104%
9,Cc1cc(N2CCCCC2)nc(N2CCN(CC(=O)Nc3ccc4c(ccn4Cc4ccccc4)c3)CC2)n1,67.1%
10,COc1cc(C(=O)/C=C/c2ccc(N3CCN(C)CC3)cc2)cc(OC)c1OC,91.4%
11,Cc1cc(C(=O)Nc2cc(Nc3ncccc3-c3ncnc4nc[nH]c34)ccc2F)cc(C(F)(F)F)c1,38.5%
12,CN1CCN(C(=O)c2cc(-c3ccc4ncnc(N5CCc6cc(F)c(Cl)cc65)c4c3)cnc2N)CC1,12%
13,C/C(=N\Nc1nc(C)cs1)c1cc2ccccc2o1,63.6%
14,CCNc1nc(-c2ccc(F)cc2)c(C#N)c(=O)n1C,51.8%
15,COC(=O)c1c2c(c(C)[n+]([O-])c1C)C(=O)C=CC2=O,-65.4% (active)
16,COc1ccc(/C(C)=C(\c2ccc(Cl)cc2)c2ccc(OCCN3CCCC3)cc2)cc1,59.2%
17,C/C(=N\O)C(=O)NCCCCCC(=O)Nc1ccccc1,102%
18,CN1CCN(c2ccc3c(c2)nc(NNC(=O)c2cnccn2)c2cccn23)CC1,25.1%
19,Cc1cc(C)c(-c2c(O)c(Br)c(-c3c(C)cc(C)c(Br)c3C)c(O)c2Br)c(C)c1Br,62%
20,O=C(Nc1ccccc1)c1sc(-c2ccccc2)cc1O,112%

# Reference: PubChem BioAssay (NCI)
